RmlC RmlD mix = mixture blocks RmlC and RmlD coupled enzyme activity | RmlC/RmlD coupled enzyme inhibition, 384-well mixture HTS | inhibition, % at 5.5 µM | 0.39% of 110,000 active | AID 1532; in the data active = inhibition above about 30%, passing the limit was not always enough; inconclusive = no clear call, values can overlap the other calls
HIV RNase H inh-1 = inhibitors of HIV-1 reverse transcriptase RNase H; RT-RNase H RNA/DNA duplex cleavage, fluorescence; inhibition, % at 10 µM; 1.9% of 65,000 active; AID 565; in the data active = inhibition above about 50%
HIV RNase H inh-2 = confirmation of HIV-1 reverse transcriptase RNase H inhibitors | shares compounds with HIV RNase H inh-1 | Recombinant RT RNase H, fluorescent RNA/DNA duplex cleavage | inhibition, % at 10 µM | 39% of 1,000 active | AID 651; in the data active = inhibition above about 48%; inconclusive = no clear call, values can overlap the other calls
The depositor's hits bear a star; u = inconclusive; x = no result shown. The full list was thinned out, with hits kept by preference.

SMILES | RmlC RmlD mix | HIV RNase H inh-1 | HIV RNase H inh-2
CC1=CCC[C@@H]2[C@@](C)(CC/C(C)=C/C(=O)O)[C@H](C)CC[C@@]12C | -12 | x | x
CCOC(=O)c1c(C)n(C)c2cc(Br)c(C)cc12 | -9 | x | x
O=C(Cn1c(=O)oc2cc(S(=O)(=O)N3CCCC3)ccc21)NC1CCCc2ccccc21 (centres undefined) | x | 65* | 76*
CCc1nc(SCC(=O)N2CCC(C)CC2)c2c(=O)n(C)c(=O)n(C)c2n1 | 14 | -6 | x
Cc1ccc(N(CC(N)=O)C2SC(=O)N(Cc3ccccc3)C2=O)cc1 (centres undefined) | -11 | 63* | 41
COCCCn1c2nc3ccccc3nc2c2c(=O)n(Cc3ccc(Cl)cc3)cnc21 | 21 | 18 | x
c1cncc(-c2nc3c4ccccc4nc(N4CCC(N5CCCCC5)CC4)n3n2)c1 | x | -31 | x
COc1ccc(OC2C(=O)N(Cc3ccc4c(c3)OCO4)C2c2sccc2C)cc1 (centres undefined) | 2 | x | x
CCCCOC(=O)CSc1nc(N)c(C#N)c(-c2ccc(OCC)cc2)c1C#N | -7 | -10 | x
Cc1cc(C)cc(NC(=O)NCc2nnc(SCc3ccccc3)n2C)c1 | -14 | 82* | 47
CN1CCN(C2=C(Cl)C(=O)N(c3ccc(Cl)c(Cl)c3)C2=O)CC1 | 6 | 96* | 74*
COC(=O)c1ccc(NC(=O)C2CC(=O)N(c3ccc(C)cc3)C2)cc1 (centres undefined) | -8 | x | x
CC(C)C1Cc2c(C#N)c(N)sc(=S)c2CO1 (centres undefined) | -6 | 21 | x
CCOc1ccc(-c2nc(C#N)c(NCC3CCCO3)o2)cc1 (centres undefined) | 5 | x | x
CC(=Nc1ccccc1)Nc1ccccc1 | 2 | 25 | x
COc1ccc(S(=O)(=O)N2CCCCCC2)cc1N(C)S(=O)(=O)c1ccc(Cl)cc1 | -14 | x | x
c1ccc(-c2nnc3sc(-c4csc5c4CCCC5)nn23)cc1 | 0 | 69* | u
Cc1cccc2nc(CSc3nnc4ccccn34)cn12 | -8 | x | x
O=c1[nH]c(=O)n(-c2ccc(F)cc2)c(O)c1C=Nc1ccccc1N1CCCC1 | 43 | 74* | 62*
O=C(NC1(C(F)(F)F)NC(=O)N(CC2CCCCC2)C1=O)c1ccco1 (centres undefined) | 7 | -4 | x
COc1cc(CC(=O)NCCc2ccc(S(N)(=O)=O)cc2)cc(OC)c1OC | -5 | x | x
O=C(CN1CCN(C(=O)c2ccccc2F)CC1)Nc1ccc(Br)cc1 | -13 | -7 | x
CC(C)(C)NC(=O)c1cccc(NC(=O)CSc2ccccc2)c1 | 7 | x | x
COC(=O)c1c(N)sc(C(C)=O)c1C | -2 | -23 | x
C=CC1CN(C(=O)OCC(Cl)(Cl)Cl)C2CC3c4ccc(OC)cc4NC3C3CC1C2CO3 (centres undefined) | -6 | x | x
SMILES | RmlC RmlD mix | HIV RNase H inh-1 | HIV RNase H inh-2
CCCOc1ccc([C@@H]2C3CN(C(=O)OCC)CC=C3C(C#N)=C(N)C2(C#N)C#N)cc1OC (some centres undefined) | 10 | 70* | 19
CC1CC(C)CN(S(=O)(=O)c2ccc(C(=O)Nc3nnc(-c4cccs4)o3)cc2)C1 (centres undefined) | x | 74* | u
S=c1nc(C2CC2)[nH]c2ccccc12 | -9 | 84* | 69*
O=S(=O)(NCc1ccco1)N1CCOCC1 | 13 | -5 | x
N#CC1=C2SCC(O)(c3ccccc3)N2C(=O)CC1c1ccccc1 (centres undefined) | -15 | -12 | x
COC(=O)c1ccc(OC)c(CSc2nnc(-c3ccc(C)cc3)o2)c1 | x | 66* | 48
COc1ccc(C(=O)NCc2cn3ccsc3n2)cc1OC | 0 | -14 | x
Cc1ccc(OCc2nc(-c3ccc(-n4cccc4)cc3)no2)cc1C | 4 | x | x
CS(=O)(=O)N1CCN(c2nc(-c3ccccc3)cs2)CC1 | -8 | -1 | x
Cc1sc(-n2c(C)ccc2C)c(C#N)c1C | 7 | 65* | u
CC(C)(C)c1ccc(-c2nnc3sc(-c4ccncc4)nn23)cc1 | -3 | 95* | 58*
C=CCOC(=O)C1=C(C)NC(SCC(=O)N(CC)CC)=C(C#N)C1c1ccccc1 (centres undefined) | x | 6 | x
c1ccc2c(c1)nnn2Cc1nnc2sc(-c3ccc4c(c3)OCCO4)nn12 | -1 | 91* | 52*
CCOc1ccc2c3c(c(=O)oc2c1OCC)CCCC3 | 3 | x | x
Cc1c(C(=O)Nc2ccccc2-c2ccccc2)cccc1[N+](=O)[O-] | 4 | x | x
COc1ccccc1NC(=O)N1CCCC1C(=O)NC12CC3CC(CC(C3)C1)C2 (centres undefined) | 3 | -5 | x
COc1cccc(-n2nnnc2SCC(=O)NCCc2ccccc2)c1 | 35 | 70* | 38
COc1ccc(C)cc1NC(=O)c1cnc2n(c1=O)CCS2 | 7 | 2 | x
O=C(O)C(Cc1c[nH]c2ccccc12)NS(=O)(=O)c1cccc2nsnc12 (centres undefined) | x | 7 | x
Cc1ccc(-c2nc3cnccn3c2Nc2ccccc2)o1 | -63 | 88* | 25
COc1ccc(OC)c2[nH]c(=O)c(CCNC(=O)CC(C)C)cc12 | 6 | -7 | x
O=C1C2C3C=CC(C3)C2C(=O)N1CNc1ccc(O)cc1 (centres undefined) | u | 80* | 16
C=CCn1c(SCc2cc(=O)n3ccsc3n2)nnc1C1CCCCC1 | 6 | 67* | -1
COc1ccccc1-c1cc(C(=O)N2CCN(c3ccccc3OC)CC2)no1 | 7 | 78* | 47
CCOc1ccccc1Oc1c(C)oc2c(CN3CCN(C)CC3)c(O)ccc2c1=O | 19 | 1 | x
SMILES | RmlC RmlD mix | HIV RNase H inh-1 | HIV RNase H inh-2
COc1ccc(CN(C(=O)c2cnccn2)C(C(=O)Nc2ccc(F)cc2)c2ccccc2)cc1 (centres undefined) | -76 | x | x
CCCCC(=O)Nc1cc(OC)c(NC(=O)C2CCCCC2)cc1OC | -11 | x | x
Cc1ccsc1/C=c1\sc2ncnn2c1=O | -2 | 2 | x
Cc1ccc(NCN2C(=O)C3C4C=CC(C4)C3C2=O)cc1 (centres undefined) | 9 | -11 | x
COCCn1c(=N)c(C(=O)NCCc2ccc(OC)cc2)cc2c(=O)n3cccc(C)c3nc21 | 9 | -24 | x
CCN(CC)CCN1C(=O)C(=O)/C(=C(/O)c2ccc(C)cc2)C1c1cccnc1 (centres undefined) | x | -9 | x
N#CCC(=O)Nc1sc2c(c1C(N)=O)CCCC2 | -8 | -14 | x
CC(C)c1nc(N2CCN(C(=O)c3ccccc3)CC2)c(C#N)c2c1COC(C)(C)C2 | -19 | -13 | x
COC(=O)c1c(F)c(F)c(NCCO)c(F)c1F | -10 | -3 | x
CCOC(=O)CSc1nc(C)cc(C)n1 | -14 | x | x
Cc1nc(C(=O)N(C)C)nn1-c1cc(Cl)cc(Cl)c1 | -149 | x | x
C=CCSc1nc2c(cnn2-c2ccc(C)c(C)c2)c(=O)[nH]1 | 5 | 58* | 59*
CCc1c(C)nc2ncnn2c1N1CCCC(C(=O)Nc2cc(F)ccc2C)C1 (centres undefined) | -4 | x | x
CCN(CC)C(=O)c1sc2nc(-c3cccs3)cc(-c3ccc(Cl)cc3)c2c1N | 13 | x | x
CC(C)c1nc2sc3c(NCc4ccco4)ncnc3c2c2c1COC(C)(C)C2 | -19 | 28 | x
Clc1ccc(Cl)c(-c2nn3c(Cn4cnc5ccccc54)nnc3s2)c1 | 9 | -30 | x
CCCc1[nH]nc2c1C(c1ccc(OCCN3CCOCC3)c(OC)c1)C(C#N)=C(N)O2 (centres undefined) | -13 | 2 | x
COC(=O)c1ccc2c(c1)N(Cc1nc(-c3cccc(C)c3)oc1C)C(=O)C1CCCN21 (centres undefined) | 4 | 71* | 67*
CCCCCn1c(=NC(C)=O)c(C#N)cc2c(=O)n3ccccc3nc21 | x | -13 | x
C=CCn1c(=O)c2c(C)c(C)sc2n2c(Nc3ccccc3)nnc12 | -12 | -23 | x
